From article PMC7862700, “An all-to-all approach to the identification of sequence-specific readers for epigenetic DNA modifications on cytosine”

Columns and labels:
Test in all cases: DAPPL (digital affinity profiling via proximity ligation, sequencing); 10 mM Tris-HCl pH 7.5, 50 mM NaCl, 1 mM DTT, 4% glycerol, room temperature, 30 min; GST-TFs on glutathione beads, 16-mer random dsDNA library, 0.1% formaldehyde crosslink after washing; high values mean tight binding
Conditions in all cases: protein: recombinant; tags: N-terminal GST; dsDNA, one strand shown
ETV1 = ETV1 (Homo sapiens, UniProt P50549 1-477)
Procedure, shortened: (§1)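 Yeast served to express human transcription factors as GST fusions, which were then captured on glutathione beads and labelled with DNA barcodes. Pooled with a tag-only sample, they were incubated with 200 nmole of a 16-mer random double-stranded DNA library for 30 min at room temperature in Tris/NaCl/DTT/glycerol buffer, washed, crosslinked with 0.1% formaldehyde, ligated by proximity, amplified by PCR and sequenced. Dividing each hexamer's read frequency for a factor by its frequency for the tag-only sample gives the binding signal.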

ERF = biological target: T1, ERF (Homo sapiens, UniProt P50548 1-548)
T1 sequence: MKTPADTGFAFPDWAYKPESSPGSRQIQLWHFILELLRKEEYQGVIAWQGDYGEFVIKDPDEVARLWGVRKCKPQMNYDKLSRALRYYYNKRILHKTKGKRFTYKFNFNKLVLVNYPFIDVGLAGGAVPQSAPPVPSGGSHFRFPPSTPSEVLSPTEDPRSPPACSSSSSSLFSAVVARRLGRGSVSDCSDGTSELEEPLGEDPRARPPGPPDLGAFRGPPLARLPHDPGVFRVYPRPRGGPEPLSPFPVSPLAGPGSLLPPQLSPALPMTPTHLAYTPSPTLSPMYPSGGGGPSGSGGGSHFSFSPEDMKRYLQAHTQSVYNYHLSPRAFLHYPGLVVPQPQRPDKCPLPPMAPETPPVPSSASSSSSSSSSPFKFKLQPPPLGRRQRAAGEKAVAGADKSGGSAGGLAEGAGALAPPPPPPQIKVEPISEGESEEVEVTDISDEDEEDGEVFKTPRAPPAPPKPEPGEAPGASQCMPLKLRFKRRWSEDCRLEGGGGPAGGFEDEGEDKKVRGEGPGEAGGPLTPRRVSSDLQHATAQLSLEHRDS
Procedure, shortened: as §1

ETV3L = biological target: T2, ETV3L (Homo sapiens, UniProt Q6ZN32 1-361)
T2 sequence: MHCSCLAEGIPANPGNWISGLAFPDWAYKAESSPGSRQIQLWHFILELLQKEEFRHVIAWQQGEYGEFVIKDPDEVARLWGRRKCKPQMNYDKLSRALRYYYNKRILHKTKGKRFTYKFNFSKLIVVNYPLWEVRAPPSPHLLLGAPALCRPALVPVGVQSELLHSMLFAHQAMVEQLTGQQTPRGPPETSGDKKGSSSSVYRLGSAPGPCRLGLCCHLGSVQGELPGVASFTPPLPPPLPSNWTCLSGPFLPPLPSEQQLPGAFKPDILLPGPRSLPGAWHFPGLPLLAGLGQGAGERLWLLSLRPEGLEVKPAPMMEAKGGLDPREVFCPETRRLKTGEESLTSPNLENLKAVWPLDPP
Procedure, shortened: as §1

ETS2 = biological target: T3, ETS2 (Homo sapiens, UniProt P15036 1-469)
T3 sequence: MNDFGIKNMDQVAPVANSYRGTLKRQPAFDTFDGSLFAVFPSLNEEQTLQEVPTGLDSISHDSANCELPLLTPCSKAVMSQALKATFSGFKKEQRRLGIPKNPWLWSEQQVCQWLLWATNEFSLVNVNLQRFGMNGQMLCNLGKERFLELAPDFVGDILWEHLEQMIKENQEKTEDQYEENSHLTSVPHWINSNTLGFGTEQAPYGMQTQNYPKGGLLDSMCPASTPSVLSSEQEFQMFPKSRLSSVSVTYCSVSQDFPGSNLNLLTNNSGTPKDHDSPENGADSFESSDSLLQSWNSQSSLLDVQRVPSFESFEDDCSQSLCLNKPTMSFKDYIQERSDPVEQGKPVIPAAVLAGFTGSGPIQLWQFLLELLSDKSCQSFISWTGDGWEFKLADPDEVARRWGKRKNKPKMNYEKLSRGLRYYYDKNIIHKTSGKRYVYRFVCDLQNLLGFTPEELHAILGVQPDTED
Procedure, shortened: as §1

SPDEF = biological target: T4, SPDEF (Homo sapiens, UniProt O95238 1-335)
T4 sequence: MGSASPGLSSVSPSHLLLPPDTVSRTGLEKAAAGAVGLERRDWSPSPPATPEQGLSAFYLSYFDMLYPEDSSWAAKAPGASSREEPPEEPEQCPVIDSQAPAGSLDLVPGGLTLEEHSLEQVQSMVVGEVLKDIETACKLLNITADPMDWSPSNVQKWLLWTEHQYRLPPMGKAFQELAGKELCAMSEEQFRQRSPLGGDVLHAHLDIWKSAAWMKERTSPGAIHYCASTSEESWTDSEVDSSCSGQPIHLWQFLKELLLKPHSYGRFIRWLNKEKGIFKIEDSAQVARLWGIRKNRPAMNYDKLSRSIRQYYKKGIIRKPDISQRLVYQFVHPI
Procedure, shortened: as §1

ETV7 = biological target: T5, ETV7 (Homo sapiens, UniProt Q9Y603 1-341)
T5 sequence: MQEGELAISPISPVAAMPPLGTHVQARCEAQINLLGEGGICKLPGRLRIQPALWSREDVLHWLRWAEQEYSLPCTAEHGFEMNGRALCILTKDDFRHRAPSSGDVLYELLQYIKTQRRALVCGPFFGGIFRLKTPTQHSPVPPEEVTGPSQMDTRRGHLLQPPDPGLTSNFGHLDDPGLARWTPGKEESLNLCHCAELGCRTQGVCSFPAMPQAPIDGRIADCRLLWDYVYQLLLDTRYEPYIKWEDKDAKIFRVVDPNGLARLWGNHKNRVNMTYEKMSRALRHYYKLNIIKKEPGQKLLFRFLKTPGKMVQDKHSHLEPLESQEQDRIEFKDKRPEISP
Procedure, shortened: as §1

ELF5 = biological target: T6, ELF5 (Homo sapiens, UniProt Q9UKW6-2 1-255)
T6 sequence: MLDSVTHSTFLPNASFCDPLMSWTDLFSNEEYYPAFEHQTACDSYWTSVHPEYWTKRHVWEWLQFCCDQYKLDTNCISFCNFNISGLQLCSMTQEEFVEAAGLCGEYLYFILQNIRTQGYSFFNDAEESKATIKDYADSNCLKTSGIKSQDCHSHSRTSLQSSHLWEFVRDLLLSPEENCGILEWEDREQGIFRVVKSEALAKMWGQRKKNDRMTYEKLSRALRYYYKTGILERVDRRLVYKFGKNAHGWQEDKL
Procedure, shortened: as §1

ETV3 = biological target: T7, ETV3 (Homo sapiens, UniProt P41162-2 1-143)
T7 sequence: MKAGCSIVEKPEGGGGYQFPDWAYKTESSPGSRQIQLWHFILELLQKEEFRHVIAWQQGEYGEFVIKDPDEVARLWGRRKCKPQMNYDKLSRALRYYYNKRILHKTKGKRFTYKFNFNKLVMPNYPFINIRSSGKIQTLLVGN
Procedure, shortened: as §1

ETV6 = ETV6 (Homo sapiens, UniProt P41212 1-452)
Procedure, shortened: as §1

Chain of ETV6 (P41212 whole entry): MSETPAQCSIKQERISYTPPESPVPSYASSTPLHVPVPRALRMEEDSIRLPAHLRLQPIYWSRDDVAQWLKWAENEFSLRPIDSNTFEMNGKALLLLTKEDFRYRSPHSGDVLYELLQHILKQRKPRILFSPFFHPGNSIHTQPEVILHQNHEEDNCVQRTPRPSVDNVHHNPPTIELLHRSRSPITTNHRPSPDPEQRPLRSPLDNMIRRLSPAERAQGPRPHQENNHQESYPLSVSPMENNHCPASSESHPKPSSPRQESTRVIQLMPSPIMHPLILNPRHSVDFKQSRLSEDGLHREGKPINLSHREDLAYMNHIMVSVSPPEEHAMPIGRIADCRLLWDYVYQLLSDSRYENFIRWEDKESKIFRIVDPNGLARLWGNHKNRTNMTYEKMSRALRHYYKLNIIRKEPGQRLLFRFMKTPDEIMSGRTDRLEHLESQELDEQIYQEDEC
Chain of ETV1 (P50549 whole entry, the tested form may be a part): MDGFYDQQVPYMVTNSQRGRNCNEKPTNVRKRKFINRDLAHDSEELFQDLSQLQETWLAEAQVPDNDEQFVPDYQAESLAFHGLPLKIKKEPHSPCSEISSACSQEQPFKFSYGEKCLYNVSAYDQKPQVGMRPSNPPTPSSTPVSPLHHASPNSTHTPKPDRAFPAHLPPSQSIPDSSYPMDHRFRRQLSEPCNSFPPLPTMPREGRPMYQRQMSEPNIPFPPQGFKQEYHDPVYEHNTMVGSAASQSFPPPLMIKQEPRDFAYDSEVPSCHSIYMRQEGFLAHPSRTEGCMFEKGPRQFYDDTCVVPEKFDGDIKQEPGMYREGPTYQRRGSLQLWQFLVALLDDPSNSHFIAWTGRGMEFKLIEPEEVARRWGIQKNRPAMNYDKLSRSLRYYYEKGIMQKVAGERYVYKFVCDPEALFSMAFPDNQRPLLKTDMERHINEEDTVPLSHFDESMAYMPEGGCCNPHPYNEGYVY

**Q.** Which binding signal (ETV1) does the source give for TAGTTC here?
**A.** The binding signal was 1.4 fold enrichment (6-mer frequency, TF over GST control).

**Q.** What about the binding signal (ERF) of the same sequence?
**A.** Its binding signal is 1.29 fold enrichment (6-mer frequency, TF over GST control).

**Q.** And the binding signal (ETV3L)?
**A.** The binding signal was 1.44 fold enrichment (6-mer frequency, TF over GST control).

**Q.** And the binding signal (ETS2)?
**A.** The binding signal was 1.43 fold enrichment (6-mer frequency, TF over GST control).

**Q.** And the binding signal (SPDEF)?
**A.** Its binding signal is 1.5 fold enrichment (6-mer frequency, TF over GST control).

**Q.** What about the binding signal (ETV7) of the same sequence?
**A.** Its binding signal is 1.31 fold enrichment (6-mer frequency, TF over GST control).

**Q.** What about the binding signal (ELF5) of the same sequence?
**A.** The binding signal was 1.41 fold enrichment (6-mer frequency, TF over GST control).

**Q.** And the binding signal (ETV3)?
**A.** The binding signal was 1.49 fold enrichment (6-mer frequency, TF over GST control).

**Q.** What about the binding signal (ETV6) of the same sequence?
**A.** Its binding signal is 1.41 fold enrichment (6-mer frequency, TF over GST control).
